Experimental data: article PMC11006913

How the values were obtained:
Assay in all cases: PBM; 200 nM protein, PBS
Conditions in all cases: dsDNA, one strand shown
HESX1 [1] = molecular target: HESX1 (Homo sapiens, UniProt Q9UBX0 95-180, R165K)
HESX1 [2] = molecular target: HESX1 (Homo sapiens, UniProt Q9UBX0 95-180)
HESX1 [3] = molecular target: HESX1 (Homo sapiens, UniProt Q9UBX0 95-180, R109Q)
HESX1 [4] = molecular target: HESX1 (Homo sapiens, UniProt Q9UBX0 95-180, P111T)
HESX1 [5] = molecular target: HESX1 (Homo sapiens, UniProt Q9UBX0 95-180, F115L)
CRX = CRX (Homo sapiens, UniProt O43186 26-111, E42D)
SHOX [6] = molecular target: SHOX (Homo sapiens, UniProt O15266 103-189)
SHOX [7] = molecular target: SHOX (Homo sapiens, UniProt O15266 103-189, R173C)
PROP1 [8] = molecular target: PROP1 (Homo sapiens, UniProt O75360 56-141)
PROP1 [9] = molecular target: PROP1 (Homo sapiens, UniProt O75360 56-141, R99H)
PROP1 [10] = molecular target: PROP1 (Homo sapiens, UniProt O75360 56-141, F88S)
ALX4 [11] = molecular target: ALX4 (Homo sapiens, UniProt Q9H161 200-286)
ALX4 [12] = molecular target: ALX4 (Homo sapiens, UniProt Q9H161 200-286, Q225E)
MSX2 [13] = molecular target: MSX2 (Homo sapiens, UniProt P35548 130-214, R199I)
MSX2 [14] = molecular target: MSX2 (Homo sapiens, UniProt P35548 130-214)
ALX3 [15] = molecular target: ALX3 (Homo sapiens, UniProt O95076 139-225)
MSX2 [16] = molecular target: MSX2 (Homo sapiens, UniProt P35548 130-214, F161Y)
ALX3 [17] = molecular target: ALX3 (Homo sapiens, UniProt O95076 139-225, N203S)
HOXA7 [18] = molecular target: HOXA7 (Homo sapiens, UniProt P31268 116-202)
HOXA7 [19] = molecular target: HOXA7 (Homo sapiens, UniProt P31268 116-202, W177C)
Chain of HOXA7 (Homo sapiens, UniProt P31268 116-202, W177C) (P31268 116-202 W177C): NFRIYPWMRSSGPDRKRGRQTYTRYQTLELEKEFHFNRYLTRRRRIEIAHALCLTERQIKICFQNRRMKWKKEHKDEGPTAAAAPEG

Chain of PROP1 (Homo sapiens, UniProt O75360 56-141) (O75360 56-141): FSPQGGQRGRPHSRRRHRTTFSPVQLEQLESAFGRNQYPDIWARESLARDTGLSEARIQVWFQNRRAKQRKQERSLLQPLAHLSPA
Chain of HESX1 (Homo sapiens, UniProt Q9UBX0 95-180, P111T) (Q9UBX0 95-180 P111T): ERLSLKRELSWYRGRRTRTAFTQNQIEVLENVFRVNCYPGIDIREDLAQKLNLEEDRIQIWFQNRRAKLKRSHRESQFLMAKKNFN
Chain of HESX1 (Homo sapiens, UniProt Q9UBX0 95-180, R109Q) (Q9UBX0 95-180 R109Q): as the sequence (Q9UBX0 95-180 P111T) above, with R15Q, T17P counted along it
Chain of HESX1 (Homo sapiens, UniProt Q9UBX0 95-180, R165K) (Q9UBX0 95-180 R165K): as the sequence (Q9UBX0 95-180 P111T) above, with T17P, R71K counted along it
Chain of PROP1 (Homo sapiens, UniProt O75360 56-141, F88S) (O75360 56-141 F88S): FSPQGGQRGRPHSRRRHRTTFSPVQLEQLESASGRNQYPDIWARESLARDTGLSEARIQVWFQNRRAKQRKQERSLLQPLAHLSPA
Chain of SHOX (Homo sapiens, UniProt O15266 103-189) (O15266 103-189): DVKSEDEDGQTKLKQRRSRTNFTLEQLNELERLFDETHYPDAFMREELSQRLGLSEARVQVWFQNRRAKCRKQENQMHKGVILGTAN
Chain of ALX4 (Homo sapiens, UniProt Q9H161 200-286) (Q9H161 200-286): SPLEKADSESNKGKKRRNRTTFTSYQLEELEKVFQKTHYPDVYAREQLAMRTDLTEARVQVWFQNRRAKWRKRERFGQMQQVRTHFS
Chain of CRX (O43186 26-111 E42D): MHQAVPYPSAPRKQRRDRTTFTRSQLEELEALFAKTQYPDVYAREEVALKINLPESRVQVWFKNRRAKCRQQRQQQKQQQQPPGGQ
Chain of SHOX (Homo sapiens, UniProt O15266 103-189, R173C) (O15266 103-189 R173C): as the sequence (O15266 103-189) above, with R71C counted along it
Chain of ALX4 (Homo sapiens, UniProt Q9H161 200-286, Q225E) (Q9H161 200-286 Q225E): as the sequence (Q9H161 200-286) above, with Q26E counted along it
Chain of HESX1 (Homo sapiens, UniProt Q9UBX0 95-180) (Q9UBX0 95-180): as the sequence (Q9UBX0 95-180 P111T) above, with T17P counted along it
Chain of HESX1 (Homo sapiens, UniProt Q9UBX0 95-180, F115L) (Q9UBX0 95-180 F115L): as the sequence (Q9UBX0 95-180 P111T) above, with T17P, F21L counted along it
Chain of PROP1 (Homo sapiens, UniProt O75360 56-141, R99H) (O75360 56-141 R99H): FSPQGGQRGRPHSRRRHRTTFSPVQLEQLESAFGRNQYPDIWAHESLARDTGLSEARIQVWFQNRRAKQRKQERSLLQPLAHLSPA
Chain of MSX2 (Homo sapiens, UniProt P35548 130-214, R199I) (P35548 130-214 R199I): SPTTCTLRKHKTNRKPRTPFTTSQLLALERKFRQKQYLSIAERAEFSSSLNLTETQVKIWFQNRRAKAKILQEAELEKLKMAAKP
Chain of MSX2 (Homo sapiens, UniProt P35548 130-214) (P35548 130-214): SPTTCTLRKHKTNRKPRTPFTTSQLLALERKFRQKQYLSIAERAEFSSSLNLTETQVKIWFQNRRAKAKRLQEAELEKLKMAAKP
Chain of MSX2 (Homo sapiens, UniProt P35548 130-214, F161Y) (P35548 130-214 F161Y): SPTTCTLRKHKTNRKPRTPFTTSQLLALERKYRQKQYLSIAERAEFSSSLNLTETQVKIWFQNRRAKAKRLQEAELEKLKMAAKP
Chain of ALX3 (Homo sapiens, UniProt O95076 139-225, N203S) (O95076 139-225 N203S): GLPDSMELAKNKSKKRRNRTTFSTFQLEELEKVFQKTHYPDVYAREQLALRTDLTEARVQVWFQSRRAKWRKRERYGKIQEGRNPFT
Chain of ALX3 (Homo sapiens, UniProt O95076 139-225) (O95076 139-225): as the sequence (O95076 139-225 N203S) above, with S65N counted along it
Chain of HOXA7 (Homo sapiens, UniProt P31268 116-202) (P31268 116-202): as the sequence (P31268 116-202 W177C) above, with C62W counted along it

## CTTCCGTC
HESX1 [1]
  binding signal: 6.54 upbm affinity estimate (log intensity, higher = more binding, comparable within an allelic series)
HESX1 [2]
  binding signal: 6.45 upbm affinity estimate (log intensity, higher = more binding, comparable within an allelic series)
HESX1 [3]
  binding signal: 6.56 upbm affinity estimate (log intensity, higher = more binding, comparable within an allelic series)
HESX1 [4]
  binding signal: 6.55 upbm affinity estimate (log intensity, higher = more binding, comparable within an allelic series)
HESX1 [5]
  binding signal: 6.61 upbm affinity estimate (log intensity, higher = more binding, comparable within an allelic series)

## CGAACGCC
CRX
  binding signal: 8.15 upbm affinity estimate (log intensity, higher = more binding, comparable within an allelic series)

## ATTACGTA
CRX
  binding signal: 10.4 upbm affinity estimate (log intensity, higher = more binding, comparable within an allelic series)

## ACCAGCTG
SHOX [6]
  binding signal: 7.08 upbm affinity estimate (log intensity, higher = more binding, comparable within an allelic series)
SHOX [7]
  binding signal: 7.03 upbm affinity estimate (log intensity, higher = more binding, comparable within an allelic series)

## CGGTCCAA
SHOX [6]
  binding signal: 7.28 upbm affinity estimate (log intensity, higher = more binding, comparable within an allelic series)
CRX
  binding signal: 8.43 upbm affinity estimate (log intensity, higher = more binding, comparable within an allelic series)
SHOX [7]
  binding signal: 7.18 upbm affinity estimate (log intensity, higher = more binding, comparable within an allelic series)

## ACGGCTGG
PROP1 [8]
  binding signal: 6.59 upbm affinity estimate (log intensity, higher = more binding, comparable within an allelic series)
PROP1 [9]
  binding signal: 6.78 upbm affinity estimate (log intensity, higher = more binding, comparable within an allelic series)
PROP1 [10]
  binding signal: 6.67 upbm affinity estimate (log intensity, higher = more binding, comparable within an allelic series)

## CACTTAGA
HESX1 [1]
  binding signal: 7.73 upbm affinity estimate (log intensity, higher = more binding, comparable within an allelic series)
HESX1 [2]
  binding signal: 7.94 upbm affinity estimate (log intensity, higher = more binding, comparable within an allelic series)
HESX1 [5]
  binding signal: 6.78 upbm affinity estimate (log intensity, higher = more binding, comparable within an allelic series)

## ACGCGCAG
SHOX [6]
  binding signal: 7.05 upbm affinity estimate (log intensity, higher = more binding, comparable within an allelic series)
SHOX [7]
  binding signal: 7.17 upbm affinity estimate (log intensity, higher = more binding, comparable within an allelic series)

## CCGCGTCG
HESX1 [1]
  binding signal: 6.63 upbm affinity estimate (log intensity, higher = more binding, comparable within an allelic series)
HESX1 [2]
  binding signal: 6.33 upbm affinity estimate (log intensity, higher = more binding, comparable within an allelic series)
HESX1 [3]
  binding signal: 6.5 upbm affinity estimate (log intensity, higher = more binding, comparable within an allelic series)
HESX1 [4]
  binding signal: 6.49 upbm affinity estimate (log intensity, higher = more binding, comparable within an allelic series)
HESX1 [5]
  binding signal: 6.48 upbm affinity estimate (log intensity, higher = more binding, comparable within an allelic series)

## CGGGCTCC
ALX4 [11]
  binding signal: 7.48 upbm affinity estimate (log intensity, higher = more binding, comparable within an allelic series)
ALX4 [12]
  binding signal: 7.51 upbm affinity estimate (log intensity, higher = more binding, comparable within an allelic series)
MSX2 [13]
  binding signal: 9.06 upbm affinity estimate (log intensity, higher = more binding, comparable within an allelic series)
MSX2 [14]
  binding signal: 8.79 upbm affinity estimate (log intensity, higher = more binding, comparable within an allelic series)
ALX3 [15]
  binding signal: 7.17 upbm affinity estimate (log intensity, higher = more binding, comparable within an allelic series)
MSX2 [16]
  binding signal: 8.87 upbm affinity estimate (log intensity, higher = more binding, comparable within an allelic series)
ALX3 [17]
  binding signal: 7.54 upbm affinity estimate (log intensity, higher = more binding, comparable within an allelic series)

## CCGGCGCG
CRX
  binding signal: 8.4 upbm affinity estimate (log intensity, higher = more binding, comparable within an allelic series)

## CCCGGCGG
ALX4 [11]
  binding signal: 7.89 upbm affinity estimate (log intensity, higher = more binding, comparable within an allelic series)
ALX4 [12]
  binding signal: 8.11 upbm affinity estimate (log intensity, higher = more binding, comparable within an allelic series)
PROP1 [8]
  binding signal: 6.68 upbm affinity estimate (log intensity, higher = more binding, comparable within an allelic series)
PROP1 [9]
  binding signal: 6.68 upbm affinity estimate (log intensity, higher = more binding, comparable within an allelic series)
PROP1 [10]
  binding signal: 6.39 upbm affinity estimate (log intensity, higher = more binding, comparable within an allelic series)

## CACTTTAA
SHOX [6]
  binding signal: 8.82 upbm affinity estimate (log intensity, higher = more binding, comparable within an allelic series)

## ACCCGGGC
SHOX [6]
  binding signal: 7.11 upbm affinity estimate (log intensity, higher = more binding, comparable within an allelic series)
SHOX [7]
  binding signal: 7.15 upbm affinity estimate (log intensity, higher = more binding, comparable within an allelic series)

## CTAATTGC
HESX1 [1]
  binding signal: 12.3 upbm affinity estimate (log intensity, higher = more binding, comparable within an allelic series)
SHOX [6]
  binding signal: 11.8 upbm affinity estimate (log intensity, higher = more binding, comparable within an allelic series)
HOXA7 [18]
  binding signal: 11.4 upbm affinity estimate (log intensity, higher = more binding, comparable within an allelic series)
ALX4 [11]
  binding signal: 13.6 upbm affinity estimate (log intensity, higher = more binding, comparable within an allelic series)
ALX4 [12]
  binding signal: 12.8 upbm affinity estimate (log intensity, higher = more binding, comparable within an allelic series)
HESX1 [2]
  binding signal: 12.5 upbm affinity estimate (log intensity, higher = more binding, comparable within an allelic series)
MSX2 [13]
  binding signal: 13 upbm affinity estimate (log intensity, higher = more binding, comparable within an allelic series)
SHOX [7]
  binding signal: 9.34 upbm affinity estimate (log intensity, higher = more binding, comparable within an allelic series)
MSX2 [14]
  binding signal: 14 upbm affinity estimate (log intensity, higher = more binding, comparable within an allelic series)
ALX3 [15]
  binding signal: 12.3 upbm affinity estimate (log intensity, higher = more binding, comparable within an allelic series)
PROP1 [8]
  binding signal: 11.2 upbm affinity estimate (log intensity, higher = more binding, comparable within an allelic series)
HESX1 [3]
  binding signal: 8.98 upbm affinity estimate (log intensity, higher = more binding, comparable within an allelic series)
PROP1 [9]
  binding signal: 11.5 upbm affinity estimate (log intensity, higher = more binding, comparable within an allelic series)
HESX1 [4]
  binding signal: 10.9 upbm affinity estimate (log intensity, higher = more binding, comparable within an allelic series)
PROP1 [10]
  binding signal: 7.41 upbm affinity estimate (log intensity, higher = more binding, comparable within an allelic series)
MSX2 [16]
  binding signal: 13.6 upbm affinity estimate (log intensity, higher = more binding, comparable within an allelic series)
HESX1 [5]
  binding signal: 7.52 upbm affinity estimate (log intensity, higher = more binding, comparable within an allelic series)
HOXA7 [19]
  binding signal: 8.67 upbm affinity estimate (log intensity, higher = more binding, comparable within an allelic series)
ALX3 [17]
  binding signal: 8.29 upbm affinity estimate (log intensity, higher = more binding, comparable within an allelic series)

## CGGACCCG
CRX
  binding signal: 8.29 upbm affinity estimate (log intensity, higher = more binding, comparable within an allelic series)
